Consider 40 compounds from PubChem BioAssay (NCI).

The structures appear in SMILES notation. The panel holds about 83,000 compounds, 20% with a hit somewhere; the sample as a whole holds those more often.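 Assay: single dose, 48 h. Readout: percent growth (0 = no net growth; negative = cell death). Active: <10.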 Values without a mark were called inactive. Activity calls are given as the source filed them.

This experiment has as its system MOLT-4 leukemia. The experiment in a line: NCI-60 one-dose screen, 48 h (100 = growth as untreated, 0 = no growth, -100 = all killed). Particulars: 10 µM unless noted. How it is done: Growth inhibition of the MOLT-4 human tumor cell line is measured as a screen for anti-cancer activity. Cells are grown in 96 well plates and exposed to the test compound for 48 hours. Compounds are tested at a single concentration, which is 10^-5 M for most compounds. The reported endpoint is percent growth (GI% or GIPRCNT), where numbers from 0 - 100% represent growth inhibition, and numbers from -100% - 0 represent cell death. For example, a value of 40 represents 60% growth inhibition. A value of 0 means no net growth occurred over the course of the experiment. A value of -40 indicates 40% of cells at the beginning of the experiment died by the end of the experiment. A value of -100 means all cells are dead at the end of the experiment.
NCI-60 Human Tumor Cell Lines Screen was performed using the standard one-dose NCI protocol, which is described in more detail at https://dtp.cancer.gov/discovery_development/nci-60/default.htm.
Compounds with GIPRCNT values below 10 were considered active. Activity score was based on GIPRCNT using the following formula: […]
Score is 0 for GIPRCNT values of 100 or above, 50 for GIPRCNT values of 0, and 100 for GIPRCNT values of -100.
As to `O=C(CC1(O)C(=O)Nc2ccccc21)c1ccc(C(=O)NCC2CCC3(CC2)OOC2(CCCCC2)OO3)cc1` (stereo not given), the growth was 58.4%.

Regarding `CCC(CC)CC1(C)CC2(C)CCOC2OO1` (stereo not given), the growth was 113%. For the compound `C[S+]1C=Cc2ccccc2C1c1ccc(Cl)cc1` (stereo not given), the growth was 85.7%. With `COC(=O)CC12CC(NC(=O)c3csc([C@@H](C[C@H](C(C)C)N(C)C(=O)[C@@H](NC(=O)[C@H]4CCCCN4C)C(C)C)OC(C)=O)n3)(C1)C2`, the growth is 16.5%. Under `Clc1ccc(COC(Cn2ccnc2)c2ccc(Cl)cc2Cl)cc1` (stereo not given) stands -28.4% (active).

`CCOC(=O)[C@@H](C)C[C@H](Cc1ccccc1)NC(=O)c1csc([C@@H](C[C@H](C(C)C)N(C)C(=O)[C@H](CC)NC(=O)[C@H]2CCCCN2C)OC(C)=O)n1`: the growth is 9.18% (active). Take `COc1cc2c(cc1OCCCCn1c(-c3cccs3)nc3ccccc31)N=C[C@@H]1CCCN1C2=O`: the growth was 20.8%. In the case of `Oc1ccc2c3c1OC1[C@@H](O)CC[C@@]4(O)[C@@H](C2)N(CC2CCC2)CC[C@]314` (stereo not given in full), the growth is 97.7%. As for `Nc1ccc2c(c1)Cc1cc(Br)ccc1-2`, the growth was 71%.

Turning to `CC(=O)O[C@H]1CC[C@@]2(C)C(=CC[C@H]3[C@@H]4C[C@@H](N5CC5)[C@H](C(C)=O)[C@@]4(C)CC[C@@H]32)C1`, the growth was 63.4%. The value for `CCCCCCCCCCCCCCCCCC1OC[C@H](COC(=O)O[C@@H](C(=O)O[C@H]2C[C@@]3(O)[C@@H](OC(=O)c4ccccc4)[C@@H]4[C@]5(OC(C)=O)CO[C@@H]5C[C@H](O)[C@@]4(C)C(=O)[C@H](OC(C)=O)C(=C2C)C3(C)C)[C@@H](NC(=O)c2ccccc2)c2ccccc2)O1` (stereo not given in full) was 55.1%; that for `C=CC[PH+](c1ccccc1)c1ccccc1.C=CC[PH+](c1ccccc1)c1ccccc1.[Cl][Pt][Cl]` was 7.63% (active); that for `C[C@]12CCc3nc(Nc4ccccc4F)sc3C1=CC[C@@H]1[C@@H]2CC[C@]2(C)C(=O)CC[C@@H]12` was 14.2%. Regarding `CN(C)CC(C(=O)Cc1ccccc1)c1ccccc1` (stereo not given), the growth is 78%. The value for `CC[C@H](C)[C@H](NC(=O)[C@H]1CCCCN1C)C(=O)N(C)[C@H](C[C@@H](OC(C)=O)c1nc(C(=O)N[C@@H](Cc2ccccc2)C[C@H](C)C(=O)OC)cs1)C(C)C` was 4.63% (active).

As to `CC[C@@H]1[C@@H](C)O[C@@](O)([C@@H](C)[C@H](O)[C@H](C)[C@H]2OC(=O)/C=C/C=C/[C@H](C)[C@@H]([C@@H](C)[C@@H](O)[C@H](C)[C@@]3(O)C[C@@H](O[C@H]4C[C@@H](O)[C@H](O)C(C)O4)[C@H](CC)[C@@H](C)O3)OC(=O)/C=C/C=C/[C@@H]2C)C[C@H]1O[C@@H]1C[C@@H](O)[C@H](O)C(C)O1` (stereo not given in full), the growth is -72.6% (active). Regarding `COc1ccc(C(=O)c2sc3nc4c(cc3c2N)N2CCC4CC2)cc1OC`, the growth was 77.3%. Turning to `Cc1cc(N(CCCl)CCCl)ccc1/C=N\NC(=O)c1ccncc1`, the growth is 58.8%. With `O=P1(NCCCl)OCCCN1CCCl` (stereo not given), the growth was 101%. For the compound `C=CCc1cc2c(cc1OCC)OCO2`, the growth is 113%.

With `COC(=O)[C@@H](C)C[C@H](Cc1ccccc1)NC(=O)c1csc([C@@H](C[C@H](C(C)C)N(C)C(=O)[C@H](C)NC(=O)[C@H]2CCCCN2C)OC(C)=O)n1`, the growth was 33.2%. For the compound `ClCCN(CCCl)c1ccc(OCc2ccccc2)cc1`, the growth is 11.7%.

For `O=C1CNC(c2ccccc2)c2cc(Cl)ccc2N1` (stereo not given), the growth was 93.5%.

`COC(=O)[C@@H](C)C[C@H](Cc1ccccc1)NC(=O)c1nc([C@@H](C[C@H](C(C)C)N(C)C(=O)[C@@H](NC(=O)[C@H]2CC(=O)CCN2C)C(C)C)OC(C)=O)sc1C(C)C`: the growth was 15%.

`CN(C)C(=O)Oc1ccccc1`: the growth was 110%.

In the case of `CC1=C(CCCOC(=O)[C@H](N)CC(C)C)C2=C(C)C3(CC3)[C@@](C)(O)C(=O)C2=C1`, the growth was 80%. As to `Cc1ccc(S(=O)(=O)F)cc1C(=O)O`, the growth was 99.6%. The value for `CC[C@H](C)[C@H](NC(=O)C12C3C4C1C1C2C3C41NC)C(=O)N(C)[C@H](C[C@@H](OC(C)=O)c1nc(C(=O)N[C@@H](Cc2ccccc2)C[C@H](C)C(=O)OC)cs1)C(C)C` (stereo not given in full) was 24.9%. For the compound `CC(=O)c1ccc(C(=O)NCC2CCC3(CC2)OOC2(CCCCC2)OO3)cc1`, the growth is 63.4%. `CCOC(=O)C(Cc1ccc(N(CCCl)CCCl)cc1)NC(=O)C(CC(C)C)NC(C)=O` (stereo not given): the growth is 6.43% (active). In the case of `[Cl][Hg][c]1cc[c]([Hg][Cl])o1`, the growth is 14.3%. Under `COC(=O)[C@@]1(O)C[C@H]2O[C@]1(C)n1c3ccccc3c3c4c(c5c6ccccc6n2c5c31)C(=O)NC4` stands -31% (active). The value for `N#CC1C(C#N)C2CCC1C1C2N1c1ccccc1` (stereo not given) was 91.2%; that for `C[N+](C)(C)Cc1cc(Cl)ccc1O` was 96.9%; that for `Clc1ccc(N2COOC3(OOC2)C2CC4CC(C2)CC3C4)cc1` was 56.9%. With `CCCC(C)C1(CC)C(=O)NC(=O)N(C)C1=O` (stereo not given), the growth is 101%. For the compound `Nc1ccc2c(c1)oc1ccccc12`, the growth is 85%. Regarding `NC(=Nc1ccccc1)N[N+](=O)[O-]`, the growth was 89.2%. As for `CNC(=O)Oc1ccc(C(C)(C)C)cc1OC(=O)NC`, the growth was 81.6%. As for `CC[C@H](C)[C@H](NC(=O)C12C3C4C1C1C2C3C41NC(C)=O)C(=O)N(C)[C@H](C[C@@H](OC(C)=O)c1nc(C(=O)N[C@@H](Cc2ccccc2)C[C@H](C)C(=O)OC)cs1)C(C)C` (stereo not given in full), the growth is 17.7%.
